In PubChem BioAssay AID1159580 (chemical genetic matrix, 2015):
Several values for one entry are separate records, joined by “and”; a condition that tells them apart may be missing. Equal entries are not always repeated. The campaign covered roughly 5,500 compounds. About 2,000 (36%) were called active. Another 18% or so got no clear call; they are omitted. Cut-off read from the data, not from the text of the source: active = normalized growth mostly below about 0.91 (no sharp cut-off); inconclusive = no clear call, values can overlap the other calls; inactive = mostly above about 0.92. The list shows a part of the results.

Experiment: chemical genetic growth profiling, strain panel (AID 1159580);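 note: tested at 20 µM; growth read once vehicle control cultures reached saturation at 30 °C; 1 = growth at the plate median or of vehicle wells; lower values mean less growth of the strain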
Conditions: S. cerevisiae deletion strains, growth OD

Measured: normalized growth

NNC(=O)c1ccncc1
inactive: locus YAL013W, strain DEP1, active compounds read low 1.01 | locus YAL021C, strain ccr4, active compounds read low 1.01 | locus YAL026C, strain drs2, active compounds read low 0.991 | locus YAL030W, strain snc1, active compounds read low 1.03 | locus YBL061C, strain skt5, active compounds read low 1.01 | locus YBR009C, strain hhf1, active compounds read low 0.986 | locus YBR021W, strain FUR4, active compounds read low 1.01 | locus YBR023C, strain chs3, active compounds read low 1.01 | locus YBR171W, strain sec66, active compounds read low 1.02 | locus YBR229C, strain ROT2, active compounds read low 1.01 | locus YBR231C, strain swc5, active compounds read low 1.03 | locus YBR279W, strain paf1, active compounds read low 1.01 | locus YCL011C, strain gbp2, active compounds read low 0.984 | locus YCL016C, strain dcc1, active compounds read low 0.981 | locus YCL029C, strain bik1, active compounds read low 1 | locus YCL061C, strain MRC1, active compounds read low 1.02 | locus YCL069W, strain vba3, active compounds read low 1.02 | locus YCR088W, strain abp1, active compounds read low 1.02 | locus YDL005C, strain med2, active compounds read low 1.01 | locus YDL035C, strain GPR1, active compounds read low 1.01 | locus YDL040C, strain nat1, active compounds read low 1 | locus YDL074C, strain BRE1, active compounds read low 1.03 | locus YDL101C, strain DUN1, active compounds read low 1.01 | locus YDL185W, strain tfp1, active compounds read low 0.991 | locus YDL192W, strain arf1, active compounds read low 0.995 | locus YDR001C, strain nth1, active compounds read low 1.02 | locus YDR069C, strain doa4, active compounds read low 1.02 | locus YDR101C, strain arx1, active compounds read low 0.997 | locus YDR137W, strain rgp1, active compounds read low 0.989 | locus YDR159W, strain sac3, active compounds read low 0.943 | locus YDR162C, strain NBP2, active compounds read low 1.02 | locus YDR195W, strain ref2 1 | locus YDR297W, strain sur2, active compounds read low 1.01 | locus YDR318W, strain mcm21, active compounds read low 0.993 | locus YDR334W, strain swr1, active compounds read low 1.01 | locus YDR335W, strain msn5, active compounds read low 1.01 | locus YDR388W, active compounds read low 0.992 | locus YDR392W, strain spt3, active compounds read low 0.941 | locus YDR502C, strain sam2, active compounds read low 0.993 | locus YEL003W, strain gim4, active compounds read low 1.04 | locus YEL037C, strain rad23, active compounds read low 1.02 | locus YEL061C, strain CIN8 (second series), active compounds read low 1.01 | locus YEL061C, strain CIN8, active compounds read low 1.01 | locus YER015W, strain faa2, active compounds read low 1.01 | locus YER016W, strain bim1, active compounds read low 1 | locus YER110C, active compounds read low 0.988 | locus YER111C, strain swi4, active compounds read low 1.01 | locus YER155C, strain BEM2 (second series), active compounds read low 1.03 | locus YER155C, strain BEM2, active compounds read low 1.01 | locus YER167W, strain BCK2, active compounds read low 1 | locus YFR010W, strain ubp6, active compounds read low 1.02 | locus YGL078C, strain dbp3, active compounds read low 0.992 | locus YGL086W, strain mad1, active compounds read low 1.01 | locus YGL167C, strain pmr1, active compounds read low 1 | locus YGL173C, strain kem1, active compounds read low 1.05 | locus YGL227W, strain vid30, active compounds read low 1.02 | locus YGL240W, strain doc1, active compounds read low 1.02 | locus YGL248W, strain PDE1, active compounds read low 1.01 | locus YGL253W, strain hxk2, active compounds read low 1.01 | locus YGR135W, strain pre9, active compounds read low 0.971 | locus YGR252W, strain gcn5, active compounds read low 0.943 | locus YHR013C, strain ard1, active compounds read low 0.962 | locus YHR027C, strain rpn1, active compounds read low 1.02 | locus YHR030C, strain SLT2, active compounds read low 1 | locus YHR079C, strain IRE1 (second series), active compounds read low 0.998 | locus YHR079C, strain IRE1, active compounds read low 1.01 | locus YHR094C, strain hxt1, active compounds read low 0.989 | locus YHR129C, strain ARP1, active compounds read low 1.01 | locus YHR142W, strain chs7, active compounds read low 1.01 | locus YHR200W, strain rpn10, active compounds read low 1 | locus YIL066C, strain RNR3, active compounds read low 1.02 | locus YIL073C, strain SPO22, active compounds read low 1.01 | locus YIL125W, strain kgd1, active compounds read low 1.01 | locus YIR030C, strain dcg1, active compounds read low 1 | locus YJL092W, strain hpr5, active compounds read low 1.01 | locus YJL095W, strain BCK1 (second series), active compounds read low 1.01 | locus YJL095W, strain BCK1, active compounds read low 1.02 and 0.991 | locus YJL115W, strain asf1, active compounds read low 1.01 | locus YJL129C, strain trk1, active compounds read low 1.02 | locus YJL134W, strain LCB3, active compounds read low 1.01 | locus YJL154C, strain vps35, active compounds read low 1.01 | locus YJL164C, strain tpk1, active compounds read low 0.991 | locus YJL166W, strain qcr8, active compounds read low 1.03 | locus YJL168C, strain set2, active compounds read low 0.992 | locus YJL187C, strain SWE1 (second series), active compounds read low 1.01 | locus YJR043C, strain POL32, active compounds read low 1.01 | locus YJR066W, strain TOR1, active compounds read low 0.932
